Screen size: about 5,500 compounds; about 2,000 (36%) were called active. Another 18% or so got no clear call; they are omitted. No stated cut-off is given here; in the data, active means normalized growth mostly below about 0.91 (no sharp cut-off); inconclusive means no clear call, values can overlap the other calls; inactive means mostly above about 0.92. This is one part of the list.
Assay: chemical genetic growth profiling, strain panel (AID 1159580);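 further: tested at 20 µM; growth read once vehicle control cultures reached saturation at 30 °C; 1 = growth at the plate median or of vehicle wells; lower values mean less growth of the strain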
Settings: growth OD

Measured: normalized growth

Cc1cc(=O)n(-c2ccccc2)n1C
inactive: S. cerevisiae deletion strains, locus YJR066W, strain TOR1, hits give low values 0.984 | S. cerevisiae deletion strains, locus YJR075W, strain HOC1, hits give low values 1 | S. cerevisiae deletion strains, locus YKL009W, strain mrt4, hits give low values 1 | S. cerevisiae deletion strains, locus YKL068W, hits give low values 1 | S. cerevisiae deletion strains, locus YKL085W, strain MDH1 (second series), hits give low values 0.987 | S. cerevisiae deletion strains, locus YKL085W, strain MDH1, hits give low values 0.987 | S. cerevisiae deletion strains, locus YKL160W, strain elf1, hits give low values 0.936 | S. cerevisiae deletion strains, locus YKR001C, strain vps1, hits give low values 1.02 | S. cerevisiae deletion strains, locus YKR026C, strain gcn3, hits give low values 1 | S. cerevisiae deletion strains, locus YKR091W, strain srl3, hits give low values 0.99 | S. cerevisiae deletion strains, locus YLL001W, strain dnm1, hits give low values 0.921 | S. cerevisiae deletion strains, locus YLL026W, hits give low values 1 | S. cerevisiae deletion strains, locus YLL041C, strain sdh2, hits give low values 0.991 | S. cerevisiae deletion strains, locus YLR027C, strain aat2, hits give low values 1 | S. cerevisiae deletion strains, locus YLR039C, strain RIC1, hits give low values 1.04 | S. cerevisiae deletion strains, locus YLR058C, strain SHM2, hits give low values 1 | S. cerevisiae deletion strains, locus YLR102C, strain apc9, hits give low values 0.991 | S. cerevisiae deletion strains, locus YLR113W, strain HOG1, hits give low values 0.981 | S. cerevisiae deletion strains, locus YLR221C, strain rsa3, hits give low values 0.976 | S. cerevisiae deletion strains, locus YLR258W, strain gsy2, hits give low values 1.07 | S. cerevisiae deletion strains, locus YLR262C, strain YPT6 (second series), hits give low values 0.967 | S. cerevisiae deletion strains, locus YLR262C, strain YPT6, hits give low values 1.07 | S. cerevisiae deletion strains, locus YLR268W, strain sec22, hits give low values 0.992 | S. cerevisiae deletion strains, locus YLR320W, strain mms22, hits give low values 0.96 | S. cerevisiae deletion strains, locus YLR330W, strain CHS5, hits give low values 1.01 | S. cerevisiae deletion strains, locus YLR342W, strain FKS1 (second series), hits give low values 1.02 | S. cerevisiae deletion strains, locus YLR342W, strain FKS1, hits give low values 0.99 | S. cerevisiae deletion strains, locus YLR357W, strain rsc2, hits give low values 0.988 | S. cerevisiae deletion strains, locus YLR370C, strain arc18, hits give low values 0.991 | S. cerevisiae deletion strains, locus YLR371W, strain rom2, hits give low values 0.987 | S. cerevisiae deletion strains, locus YLR384C, strain iki3, hits give low values 1 | S. cerevisiae deletion strains, locus YLR418C, strain cdc73, hits give low values 0.995 | S. cerevisiae deletion strains, locus YML016C, strain PPZ1, hits give low values 1.01 | S. cerevisiae deletion strains, locus YML032C, strain rad52, hits give low values 0.993 | S. cerevisiae deletion strains, locus YML120C, strain ndi1, hits give low values 0.97 | S. cerevisiae deletion strains, locus YML124C, strain tub3, hits give low values 0.984 | S. cerevisiae deletion strains, locus YMR058W, strain fet3, hits give low values 0.99 | S. cerevisiae deletion strains, locus YMR078C, strain ctf18, hits give low values 0.975 | S. cerevisiae deletion strains, locus YMR125W, strain sto1, hits give low values 0.935 | S. cerevisiae deletion strains, locus YMR129W, hits give low values 0.998 | S. cerevisiae deletion strains, locus YMR205C, strain PFK2, hits give low values 0.946 | S. cerevisiae deletion strains, locus YMR223W, strain ubp8, hits give low values 0.99 | S. cerevisiae deletion strains, locus YMR231W, strain pep5, hits give low values 0.997 | S. cerevisiae deletion strains, locus YMR307W, strain GAS1, hits give low values 1.09 | S. cerevisiae deletion strains, locus YNL067W, strain RPL9B, hits give low values 0.995 | S. cerevisiae deletion strains, locus YNL071W, strain lat1, hits give low values 0.992 | S. cerevisiae deletion strains, locus YNL128W, strain TEP1, hits give low values 1.01 | S. cerevisiae deletion strains, locus YNL153C, strain GIM3, hits give low values 0.991 | S. cerevisiae deletion strains, locus YNL183C, strain NPR1, hits give low values 0.987 | S. cerevisiae deletion strains, locus YNL209W, strain ssb2, hits give low values 0.994 | S. cerevisiae deletion strains, locus YNL233W, strain BNI4, hits give low values 0.989 | S. cerevisiae deletion strains, locus YNL248C, strain rpa49, hits give low values 0.952 | S. cerevisiae deletion strains, locus YNL250W, strain rad50, hits give low values 1 | S. cerevisiae deletion strains, locus YNL271C, strain bni1, hits give low values 0.989 | S. cerevisiae deletion strains, locus YNL298W, strain CLA4, hits give low values 1.01 | S. cerevisiae deletion strains, locus YNL307C, strain MCK1, hits give low values 0.991 | S. cerevisiae deletion strains, locus YNL322C, strain KRE1 (second series), hits give low values 0.991 | S. cerevisiae deletion strains, locus YNR049C, strain mso1, hits give low values 1 | S. cerevisiae deletion strains, locus YNR052C, strain pop2, hits give low values 0.982 | S. cerevisiae deletion strains, locus YOL006C, strain TOP1, hits give low values 0.961 | S. cerevisiae deletion strains, locus YOL012C, strain htz1 1.68 | S. cerevisiae deletion strains, locus YOL147C, strain pex11, hits give low values 0.989 | S. cerevisiae deletion strains, locus YOR001W, strain rrp6, hits give low values 1.05 | S. cerevisiae deletion strains, locus YOR061W, strain CKA2, hits give low values 1.02 | S. cerevisiae deletion strains, locus YOR069W, strain VPS5, hits give low values 1.01 | S. cerevisiae deletion strains, locus YOR070C, strain gyp1, hits give low values 0.999 | S. cerevisiae deletion strains, locus YOR080W, strain dia2, hits give low values 0.999 | S. cerevisiae deletion strains, locus YOR083W, strain WHI5, hits give low values 0.949 | S. cerevisiae deletion strains, locus YOR106W, strain vam3, hits give low values 0.957 | S. cerevisiae deletion strains, locus YOR136W, strain idh2, hits give low values 0.986 | S. cerevisiae deletion strains, locus YOR144C, strain elg1, hits give low values 0.995 | S. cerevisiae deletion strains, locus YOR184W, strain ser1, hits give low values 1.01 | S. cerevisiae deletion strains, locus YOR231W, strain MKK1, hits give low values 1.04 | S. cerevisiae deletion strains, locus YOR265W, strain rbl2, hits give low values 0.994 | S. cerevisiae deletion strains, locus YOR270C, strain vph1, hits give low values 0.964 | S. cerevisiae deletion strains, locus YOR290C, strain snf2, hits give low values 0.945 | S. cerevisiae deletion strains, locus YOR316C, strain cot1, hits give low values 0.985 | S. cerevisiae deletion strains, locus YPL051W, strain arl3, hits give low values 0.98 | S. cerevisiae deletion strains, locus YPL078C, strain atp4, hits give low values 0.936 | S. cerevisiae deletion strains, locus YPL106C, strain sse1, hits give low values 0.981 | S. cerevisiae deletion strains, locus YPL240C, strain hsp82, hits give low values 1.01 | S. cerevisiae deletion strains, locus YPL256C, strain CLN2, hits give low values 0.999 | S. cerevisiae deletion strains, locus YPR119W, strain clb2, hits give low values 0.982 | S. cerevisiae deletion strains, locus YPR141C, strain kar3, hits give low values 0.995 | S. cerevisiae deletion strains, locus YPR163C, strain tif3, hits give low values 0.992 | S. cerevisiae deletion strains, locus YPR167C, strain met16, hits give low values 0.984 | S. cerevisiae deletion strains, strain wtn01, hits give low values 0.979 | S. cerevisiae strains, strain wild type, hits give low values 1.01

Source: PubChem BioAssay AID1159580 (chemical genetic matrix, 2015)
